PubChem BioAssay (NCI)
About 79,000 compounds went through this panel and 15% of them were active in at least one assay; those are over-represented in the sample as a whole. Calls of active or inactive are those of the source. No stated cut-off is given here; in the data, active means growth inhibition above about 70%; inactive means the rest.

Legend:
[1] = NCI Yeast Anticancer Drug Screen. Data for the rad18 strain (AID 177); conditions: S. cerevisiae rad18 mutant growth inhibition, hits give high values
Summary of the method: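 Yeast carrying a defined DNA damage repair alteration were exposed to compounds. Growth inhibition was expressed relative to vehicle-treated controls.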

[2] = NCI Yeast Anticancer Drug Screen. Data for the rad52 strain (AID 147);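 further: 0% = growth of vehicle-treated control cultures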; conditions: S. cerevisiae rad52 mutant growth inhibition, hits give high values
Summary of the method: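 Yeast strain carrying a DNA damage repair alteration was exposed to test compounds. Growth inhibition was measured relative to vehicle-treated controls.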

[3] = NCI Yeast Anticancer Drug Screen. Data for the wt1 strain (AID 149);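 further: 0% = growth of vehicle-treated wt1 cultures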; conditions: S. cerevisiae wt1 strain (SPY 50644) growth inhibition, hits give high values
Summary of the method: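 Yeast wt1 strain exposed to compounds; growth inhibition measured relative to vehicle-treated controls.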

[4] = NCI Yeast Anticancer Drug Screen. Data for the rad50EPP+ strain (AID 151);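 further: 0% = growth of vehicle-treated control cultures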; conditions: S. cerevisiae rad50 mutant strain, hits give high values
Summary of the method: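 Yeast strain carrying rad50 alteration (rad50EPP+) exposed to compounds; growth inhibition measured relative to vehicle-treated controls.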

[5] = NCI Yeast Anticancer Drug Screen. Data for the mgt1 strain (AID 153); conditions: S. cerevisiae mgt1 mutant growth inhibition, hits give high values
Summary of the method: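 Yeast mgt1 strain (DNA repair/cell-cycle alteration panel) exposed to compounds; growth inhibition measured relative to vehicle-treated controls.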

[6] = NCI Yeast Anticancer Drug Screen. Data for the mec2-1 strain (AID 157); conditions: S. cerevisiae mec2-1 strain, hits give high values
Summary of the method: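 mec2-1 yeast strain, carrying an alteration in DNA damage repair or cell cycle control, was exposed to compounds; growth inhibition was measured relative to vehicle-treated controls.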

[7] = NCI Yeast Anticancer Drug Screen. Data for the rad14 strain (AID 159);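 further: 0% = growth of vehicle-treated control cultures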; conditions: S. cerevisiae rad14 strain growth inhibition, hits give high values
Summary of the method: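 Yeast cells carrying a defined DNA-repair defect were exposed to compounds, and growth inhibition was calculated relative to vehicle-treated control cultures.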

[8] = NCI Yeast Anticancer Drug Screen. Data for the sgs1 mgt1 strain (AID 161);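 further: 0% = growth of cultures given vehicle only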; conditions: S. cerevisiae sgs1 mgt1 strain, hits give high values
Summary of the method: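 Compounds are added to genetically altered yeast, and growth is compared with cultures given vehicle alone to give percent inhibition.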

[9] = NCI Yeast Anticancer Drug Screen. Data for the CLN2oe strain (AID 163);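 further: 0% = growth of vehicle-only control cultures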; conditions: S. cerevisiae CLN2oe strain, hits give high values
Summary of the method: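 Yeast cells carrying a defined cell-cycle control alteration were exposed to test compounds. Growth inhibition was scored against vehicle-treated control cultures.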

[10] = NCI Yeast Anticancer Drug Screen. Data for the cln2 rad14 strain (AID 165);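 further: 0% = growth equal to vehicle treated cultures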; conditions: S. cerevisiae cln2 rad14 strain, hits give high values
Summary of the method: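 Yeast carrying cln2 and rad14 alterations (cell cycle control and DNA damage repair) were exposed to compounds. Growth inhibition was measured against vehicle-treated controls.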

[11] = NCI Yeast Anticancer Drug Screen. Data for the bub3 strain (AID 167); conditions: S. cerevisiae bub3 mutant strain, hits give high values
Summary of the method: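 Compounds were applied to a genetically altered yeast strain carrying a cell-cycle control defect. Growth inhibition was scored against vehicle-treated controls.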

[12] = NCI Yeast Anticancer Drug Screen. Data for the wt2 strain (AID 169);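 further: 0% = growth of vehicle-treated yeast cultures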; conditions: S. cerevisiae wt2 strain growth inhibition, hits give high values
Summary of the method: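 Yeast cells were exposed to test compounds, and growth inhibition was measured relative to vehicle-treated controls.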

[13] = NCI Yeast Anticancer Drug Screen. Data for the mlh1 strain (AID 171);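 further: 0% = growth of vehicle-treated control cultures of the same strain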; conditions: S. cerevisiae mlh1 strain growth inhibition, hits give high values
Summary of the method: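 Yeast carrying a defined genetic alteration in DNA damage repair or cell cycle control were exposed to test compounds. Growth inhibition was measured relative to vehicle-treated controls.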

[14] = NCI Yeast Anticancer Drug Screen. Data for the sgs1 strain (AID 173);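 further: 0% = growth of vehicle-only control cultures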; conditions: S. cerevisiae sgs1 mutant, hits give high values
Summary of the method: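 Yeast mutant strains carrying defined defects in DNA damage repair or cell cycle control were exposed to test compounds. Growth inhibition was scored against vehicle-treated controls.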

[15] = NCI Yeast Anticancer Drug Screen. Data for the mlh1 rad18 strain (AID 175); conditions: S. cerevisiae mlh1 rad18 strain growth inhibition, hits give high values
Summary of the method: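 Growth inhibition of the yeast strain was measured after compound exposure and expressed relative to vehicle-treated controls. The strain carries defined defects in DNA damage repair.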

[16] = NCI Yeast Anticancer Drug Screen. Data for the rad50 strain (AID 155);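 further: 0% = growth of vehicle-only cultures of the same strain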; conditions: S. cerevisiae rad50 strain growth inhibition, hits give high values
Summary of the method: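 Yeast carrying a defined DNA repair defect were exposed to test compounds, and growth was compared with vehicle-treated controls to give percent inhibition.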

[17] = at 5.0 µM (retest, dose inferred, filed as 0.5)
[18] = at 50.0 µM (retest, dose inferred, filed as 5.0)

Measured: growth inhibition

CCN(CC)CC(=O)c1ccc2cc(Cl)c3ccccc3c2c1
active: [1]; at 11.0 µM 99% | [1]; at 33.0 µM 98% | [1]; at 100.0 µM 98%

O=C(NCCNCCNC(=O)c1cc(-c2ccccc2)nc2ccccc12)c1cc(-c2ccccc2)nc2ccccc12
active: [6]; at 50.0 µM 96.3% | [10]; at 50.0 µM 90.3% | [11]; at 50.0 µM 97.8%
inactive: [2]; at 1.2 µM -3% | [2]; at 3.7 µM -3% | [2]; at 11.0 µM -3% | [2]; at 33.0 µM -5% | [2]; at 100.0 µM 41% | [3]; at 1.2 µM -2% | [3]; at 3.7 µM -2% | [3]; at 11.0 µM -3% | [3]; at 33.0 µM -2% | [3]; at 100.0 µM 6% | [4]; at 1.2 µM -1% | [4]; at 3.7 µM 2% | [4]; at 11.0 µM 3% | [4]; at 33.0 µM 9% | [4]; at 100.0 µM 9% | [5]; at 1.2 µM -2% | [5]; at 3.7 µM -1% | [5]; at 11.0 µM -2% | [5]; at 33.0 µM 0% | [5]; at 100.0 µM 1% | [6]; at 1.2 µM -3% | [6]; at 3.7 µM -3% | [6]; [17] -11% | [6]; at 11.0 µM -1% | [6]; at 33.0 µM -2% | [6]; [18] 40% | [6]; at 100.0 µM 5% | [7]; at 1.2 µM -3% | [7]; at 3.7 µM -1% | [7]; at 11.0 µM -2% | [7]; at 33.0 µM 4% | [7]; at 100.0 µM 4% | [8]; [17] 9% | [8]; [18] 7% | [8]; at 50.0 µM 21.6% | [9]; at 1.2 µM -2% | [9]; at 3.7 µM -2% | [9]; at 11.0 µM -3% | [9]; at 33.0 µM -5% | [9]; at 100.0 µM 45% | [10]; [17] -4% | [10]; [18] 45% | [11]; at 1.2 µM -2% | [11]; at 3.7 µM -1% | [11]; [17] 2% | [11]; at 11.0 µM -1% | [11]; at 33.0 µM -5% | [11]; [18] 58% | [11]; at 100.0 µM -2% | [12]; at 1.2 µM -2% | [12]; at 3.7 µM -2% | [12]; at 11.0 µM -1% | [12]; at 33.0 µM -2% | [12]; at 100.0 µM 4% | [13]; at 1.2 µM -2% | [13]; at 3.7 µM 1% | [13]; at 11.0 µM -2% | [13]; at 33.0 µM -2% | [13]; at 100.0 µM -1% | [14]; at 1.2 µM -2% | [14]; at 3.7 µM 0% | [14]; at 11.0 µM 0% | [14]; at 33.0 µM 0% | [14]; at 100.0 µM 22% | [15]; [17] 7% | [15]; [18] 66% | [15]; at 50.0 µM 50.6% | [1]; at 1.2 µM -3% | [1]; at 3.7 µM -4% | [1]; at 11.0 µM -3% | [1]; at 33.0 µM -2% | [1]; at 100.0 µM -1%

C1=CCN([B-](c2ccccc2)[C+]2CCCCC2)C=C1
inactive: [2]; at 1.2 µM -3% | [2]; at 3.7 µM -4% | [2]; at 11.0 µM 1% | [2]; at 33.0 µM 58% | [3]; at 1.2 µM -1% | [3]; at 3.7 µM -2% | [3]; at 11.0 µM 1% | [3]; at 33.0 µM 64% | [4]; at 1.2 µM -3% | [4]; at 3.7 µM -4% | [4]; at 11.0 µM -3% | [4]; at 33.0 µM 2% | [4]; at 100.0 µM 22% | [16]; at 1.2 µM -3% | [16]; at 3.7 µM -49% | [16]; [17] -2% | [16]; at 11.0 µM 16% | [6]; at 1.2 µM -1% | [6]; at 3.7 µM -2% | [6]; [17] -4% | [6]; at 11.0 µM 4% | [7]; at 1.2 µM -1% | [7]; at 3.7 µM -2% | [7]; at 11.0 µM 1% | [7]; at 33.0 µM 28% | [8]; [17] -5% | [9]; at 1.2 µM -6% | [9]; at 3.7 µM -6% | [9]; at 11.0 µM 1% | [9]; at 33.0 µM 32% | [10]; [17] -1% | [10]; [18] 18% | [10]; at 50.0 µM 2.1% | [11]; at 1.2 µM 2% | [11]; at 3.7 µM -1% | [11]; [17] 1% | [11]; at 11.0 µM 4% | [11]; [18] 15% | [11]; at 50.0 µM -11.4% | [12]; at 1.2 µM -1% | [12]; at 3.7 µM 7% | [12]; at 11.0 µM 3% | [13]; at 1.2 µM -1% | [13]; at 3.7 µM -2% | [13]; at 11.0 µM -1% | [14]; at 1.2 µM -2% | [14]; at 3.7 µM -2% | [14]; at 11.0 µM 6% | [15]; [17] 0% | [1]; at 1.2 µM 0% | [1]; at 3.7 µM 0% | [1]; at 11.0 µM 2%
active: [2]; at 100.0 µM 98% | [3]; at 100.0 µM 98% | [16]; at 33.0 µM 70% | [16]; [18] 86% | [16]; at 50.0 µM 98.9% | [16]; at 100.0 µM 99% | [6]; at 33.0 µM 76% | [6]; [18] 96% | [6]; at 50.0 µM 98.7% | [6]; at 100.0 µM 99% | [7]; at 100.0 µM 99% | [8]; [18] 92% | [8]; at 50.0 µM 99.2% | [9]; at 100.0 µM 95% | [11]; at 33.0 µM 80% | [11]; at 100.0 µM 97% | [12]; at 33.0 µM 94% | [12]; at 100.0 µM 98% | [13]; at 33.0 µM 75% | [13]; at 100.0 µM 99% | [14]; at 33.0 µM 92% | [14]; at 100.0 µM 99% | [15]; [18] 96% | [15]; at 50.0 µM 96.5% | [1]; at 33.0 µM 75% | [1]; at 100.0 µM 98%
